{"source": "PubChem BioAssay (NCI)", "key": {"[1]": {"assay": "NCI Yeast Anticancer Drug Screen. Data for the rad52 strain (AID 147);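 note: 0% = growth of vehicle-treated control cultures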", "conditions": "S. cerevisiae rad52 mutant growth inhibition, stronger effect = higher value", "outline": "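Here a repair-compromised yeast strain receives each compound; its growth is then quantified and normalised to vehicle-only controls.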"}, "[2]": {"assay": "NCI Yeast Anticancer Drug Screen. Data for the wt1 strain (AID 149);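 note: 0% = growth of vehicle-treated wt1 cultures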", "conditions": "S. cerevisiae wt1 strain (SPY 50644) growth inhibition, stronger effect = higher value", "outline": "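Compounds are added to wt1 yeast cultures. Growth is then measured. Inhibition is expressed relative to vehicle-treated controls.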"}, "[3]": {"assay": "NCI Yeast Anticancer Drug Screen. Data for the rad50EPP+ strain (AID 151);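 note: 0% = growth of vehicle-treated control cultures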", "conditions": "S. cerevisiae rad50 mutant strain, stronger effect = higher value", "outline": "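Read-out is yeast growth inhibition relative to vehicle; cells used were the rad50EPP+ strain.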"}, "[4]": {"assay": "NCI Yeast Anticancer Drug Screen. Data for the rad50 strain (AID 155);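 note: 0% = growth of vehicle-only cultures of the same strain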", "conditions": "S. cerevisiae rad50 strain growth inhibition, stronger effect = higher value", "outline": "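Inhibition values express reduced yeast growth in compound-treated cultures relative to vehicle-treated controls.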"}, "[5]": {"assay": "NCI Yeast Anticancer Drug Screen. Data for the mec2-1 strain (AID 157)", "conditions": "S. cerevisiae mec2-1 strain, stronger effect = higher value", "outline": "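Using mec2-1 yeast: add compound, measure growth, express inhibition versus vehicle-treated cultures.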"}, "[6]": {"assay": "NCI Yeast Anticancer Drug Screen. Data for the rad14 strain (AID 159);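 note: 0% = growth of vehicle-treated control cultures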", "conditions": "S. cerevisiae rad14 strain growth inhibition, stronger effect = higher value", "outline": "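A mutant yeast strain defective in DNA damage repair is treated with compound; inhibition of its growth is scored against untreated, vehicle-exposed cultures.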"}, "[7]": {"assay": "NCI Yeast Anticancer Drug Screen. Data for the sgs1 mgt1 strain (AID 161);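 note: 0% = growth of cultures given vehicle only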", "conditions": "S. cerevisiae sgs1 mgt1 strain, stronger effect = higher value", "outline": "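This yeast growth screen uses a strain with defined DNA-repair lesions; compound-treated growth is compared with vehicle-treated growth.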"}, "[8]": {"assay": "NCI Yeast Anticancer Drug Screen. Data for the CLN2oe strain (AID 163);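 note: 0% = growth of vehicle-only control cultures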", "conditions": "S. cerevisiae CLN2oe strain, stronger effect = higher value", "outline": "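Whole-cell yeast growth assay. A strain engineered for altered cell-cycle control received compound, and inhibition relative to vehicle-treated cultures was recorded.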"}, "[9]": {"assay": "NCI Yeast Anticancer Drug Screen. Data for the cln2 rad14 strain (AID 165);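 note: 0% = growth equal to vehicle treated cultures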", "conditions": "S. cerevisiae cln2 rad14 strain, stronger effect = higher value", "outline": "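Yeast strain cln2 rad14, bearing defects in cell cycle control and DNA repair, serves as the test system; values reflect growth inhibition compared with vehicle.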"}, "[10]": {"assay": "NCI Yeast Anticancer Drug Screen. Data for the bub3 strain (AID 167)", "conditions": "S. cerevisiae bub3 mutant strain, stronger effect = higher value", "outline": "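Steps: expose the mutant yeast strain to compound; grow alongside vehicle-treated cultures; measure growth; express inhibition against the vehicle cultures.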"}, "[11]": {"assay": "NCI Yeast Anticancer Drug Screen. Data for the wt2 strain (AID 169);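 note: 0% = growth of vehicle-treated yeast cultures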", "conditions": "S. cerevisiae wt2 strain growth inhibition, stronger effect = higher value", "outline": "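Treated yeast vs. vehicle-treated yeast: growth inhibition determined.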"}, "[12]": {"assay": "NCI Yeast Anticancer Drug Screen. Data for the mlh1 strain (AID 171);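 note: 0% = growth of vehicle-treated control cultures of the same strain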", "conditions": "S. cerevisiae mlh1 strain growth inhibition, stronger effect = higher value", "outline": "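A yeast strain with a defined genetic lesion serves as the test organism. Cultures receive compound or vehicle, and growth is measured.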"}, "[13]": {"assay": "NCI Yeast Anticancer Drug Screen. Data for the sgs1 strain (AID 173);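 note: 0% = growth of vehicle-only control cultures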", "conditions": "S. cerevisiae sgs1 mutant, stronger effect = higher value", "outline": "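A genetically defined yeast mutant is incubated with the test compound, and its growth is compared to that of the same strain given vehicle.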"}, "[14]": {"assay": "NCI Yeast Anticancer Drug Screen. Data for the mlh1 rad18 strain (AID 175)", "conditions": "S. cerevisiae mlh1 rad18 strain growth inhibition, stronger effect = higher value", "outline": "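Steps: expose repair-defective yeast to compound; measure growth; express inhibition against vehicle-treated controls.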"}, "[15]": {"assay": "NCI Yeast Anticancer Drug Screen. Data for the rad18 strain (AID 177)", "conditions": "S. cerevisiae rad18 mutant growth inhibition, stronger effect = higher value", "outline": "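Measured value is growth inhibition of a yeast strain bearing a DNA repair alteration, referenced to vehicle-treated cells.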"}, "[16]": {"conditions": "at 5.0 µM (retest, dose inferred, filed as 0.5)"}, "[17]": {"conditions": "at 50.0 µM (retest, dose inferred, filed as 5.0)"}}, "note": "Compounds without any hit were thinned out: in the full panel of roughly 79,000, 15% have a hit. Unmarked numbers belong to inactive results. Activity calls are given as the source filed them. Cut-off read from the data, not from the text of the source: active = growth inhibition above about 70%; inactive = the rest.", "data": [{"smiles": "COC(=O)c1c(C)ccc2c(O)c3c(cc12)C(=O)c1c2c(cc(O)c1C3=O)C1(C)OC(C)(O2)C(O)C(N(C)C)C1O", "note": "(stereo not drawn)", "values": [{"measurement": "growth inhibition", "setting": "[1]; at 1.2 µM", "result": 2, "unit": "%"}, {"measurement": "growth inhibition", "setting": "[1]; at 3.7 µM", "result": 17, "unit": "%"}, {"measurement": "growth inhibition", "setting": "[1]; at 11.0 µM", "result": 68, "unit": "%"}, {"measurement": "growth inhibition", "setting": "[1]; at 33.0 µM", "result": "94% (active)"}, {"measurement": "growth inhibition", "setting": "[1]; at 100.0 µM", "result": "91% (active)"}, {"measurement": "growth inhibition", "setting": "[2]; at 1.2 µM", "result": 5, "unit": "%"}, {"measurement": "growth inhibition", "setting": "[2]; at 3.7 µM", "result": 1, "unit": "%"}, {"measurement": "growth inhibition", "setting": "[2]; at 11.0 µM", "result": 22, "unit": "%"}, {"measurement": "growth inhibition", "setting": "[2]; at 33.0 µM", "result": "79% (active)"}, {"measurement": "growth inhibition", "setting": "[2]; at 100.0 µM", "result": "94% (active)"}, {"measurement": "growth inhibition", "setting": "[3]; at 1.2 µM", "result": -2, "unit": "%"}, {"measurement": "growth inhibition", "setting": "[3]; at 3.7 µM", "result": 17, "unit": "%"}, {"measurement": "growth inhibition", "setting": "[3]; at 11.0 µM", "result": 51, "unit": "%"}, {"measurement": "growth inhibition", "setting": "[3]; at 33.0 µM", "result": "74% (active)"}, {"measurement": "growth inhibition", "setting": "[3]; at 100.0 µM", "result": 67, "unit": "%"}, {"measurement": "growth inhibition", "setting": "[4]; at 1.2 µM", "result": 4, "unit": "%"}, {"measurement": "growth inhibition", "setting": "[4]; at 3.7 µM", "result": 35, "unit": "%"}, {"measurement": "growth inhibition", "setting": "[4]; [16]", "result": 10, "unit": "%"}, {"measurement": "growth inhibition", "setting": "[4]; at 11.0 µM", "result": "90% (active)"}, {"measurement": "growth inhibition", "setting": "[4]; at 33.0 µM", "result": "92% (active)"}, {"measurement": "growth inhibition", "setting": "[4]; [17]", "result": "98% (active)"}, {"measurement": "growth inhibition", "setting": "[4]; at 50.0 µM", "result": "97% (active)"}, {"measurement": "growth inhibition", "setting": "[4]; at 100.0 µM", "result": "84% (active)"}, {"measurement": "growth inhibition", "setting": "[5]; at 1.2 µM", "result": -3, "unit": "%"}, {"measurement": "growth inhibition", "setting": "[5]; at 3.7 µM", "result": 3, "unit": "%"}, {"measurement": "growth inhibition", "setting": "[5]; [16]", "result": 6, "unit": "%"}, {"measurement": "growth inhibition", "setting": "[5]; at 11.0 µM", "result": "70% (active)"}, {"measurement": "growth inhibition", "setting": "[5]; at 33.0 µM", "result": "97% (active)"}, {"measurement": "growth inhibition", "setting": "[5]; [17]", "result": "98% (active)"}, {"measurement": "growth inhibition", "setting": "[5]; at 50.0 µM", "result": "95.5% (active)"}, {"measurement": "growth inhibition", "setting": "[5]; at 100.0 µM", "result": "88% (active)"}, {"measurement": "growth inhibition", "setting": "[6]; at 1.2 µM", "result": 0, "unit": "%"}, {"measurement": "growth inhibition", "setting": "[6]; at 3.7 µM", "result": 18, "unit": "%"}, {"measurement": "growth inhibition", "setting": "[6]; at 11.0 µM", "result": "98% (active)"}, {"measurement": "growth inhibition", "setting": "[6]; at 33.0 µM", "result": "95% (active)"}, {"measurement": "growth inhibition", "setting": "[6]; at 100.0 µM", "result": "89% (active)"}, {"measurement": "growth inhibition", "setting": "[7]; [16]", "result": -11, "unit": "%"}, {"measurement": "growth inhibition", "setting": "[7]; [17]", "result": "95% (active)"}, {"measurement": "growth inhibition", "setting": "[7]; at 50.0 µM", "result": "97.8% (active)"}, {"measurement": "growth inhibition", "setting": "[8]; at 1.2 µM", "result": -7, "unit": "%"}, {"measurement": "growth inhibition", "setting": "[8]; at 3.7 µM", "result": 0, "unit": "%"}, {"measurement": "growth inhibition", "setting": "[8]; at 11.0 µM", "result": 39, "unit": "%"}, {"measurement": "growth inhibition", "setting": "[8]; at 33.0 µM", "result": "94% (active)"}, {"measurement": "growth inhibition", "setting": "[8]; at 100.0 µM", "result": "92% (active)"}, {"measurement": "growth inhibition", "setting": "[9]; [16]", "result": 39, "unit": "%"}, {"measurement": "growth inhibition", "setting": "[9]; [17]", "result": "97% (active)"}, {"measurement": "growth inhibition", "setting": "[9]; at 50.0 µM", "result": "92.9% (active)"}, {"measurement": "growth inhibition", "setting": "[10]; at 1.2 µM", "result": -4, "unit": "%"}, {"measurement": "growth inhibition", "setting": "[10]; at 3.7 µM", "result": -2, "unit": "%"}, {"measurement": "growth inhibition", "setting": "[10]; [16]", "result": -19, "unit": "%"}, {"measurement": "growth inhibition", "setting": "[10]; at 11.0 µM", "result": 64, "unit": "%"}, {"measurement": "growth inhibition", "setting": "[10]; at 33.0 µM", "result": "96% (active)"}, {"measurement": "growth inhibition", "setting": "[10]; [17]", "result": "98% (active)"}, {"measurement": "growth inhibition", "setting": "[10]; at 50.0 µM", "result": "95.7% (active)"}, {"measurement": "growth inhibition", "setting": "[10]; at 100.0 µM", "result": "89% (active)"}, {"measurement": "growth inhibition", "setting": "[11]; at 1.2 µM", "result": -1, "unit": "%"}, {"measurement": "growth inhibition", "setting": "[11]; at 3.7 µM", "result": 4, "unit": "%"}, {"measurement": "growth inhibition", "setting": "[11]; at 11.0 µM", "result": 39, "unit": "%"}, {"measurement": "growth inhibition", "setting": "[11]; at 33.0 µM", "result": "97% (active)"}, {"measurement": "growth inhibition", "setting": "[11]; at 100.0 µM", "result": "94% (active)"}, {"measurement": "growth inhibition", "setting": "[12]; at 1.2 µM", "result": 2, "unit": "%"}, {"measurement": "growth inhibition", "setting": "[12]; at 3.7 µM", "result": 19, "unit": "%"}, {"measurement": "growth inhibition", "setting": "[12]; at 11.0 µM", "result": 68, "unit": "%"}, {"measurement": "growth inhibition", "setting": "[12]; at 33.0 µM", "result": "97% (active)"}, {"measurement": "growth inhibition", "setting": "[12]; at 100.0 µM", "result": "95% (active)"}, {"measurement": "growth inhibition", "setting": "[13]; at 1.2 µM", "result": 0, "unit": "%"}, {"measurement": "growth inhibition", "setting": "[13]; at 3.7 µM", "result": 7, "unit": "%"}, {"measurement": "growth inhibition", "setting": "[13]; at 11.0 µM", "result": 44, "unit": "%"}, {"measurement": "growth inhibition", "setting": "[13]; at 33.0 µM", "result": "96% (active)"}, {"measurement": "growth inhibition", "setting": "[13]; at 100.0 µM", "result": "91% (active)"}, {"measurement": "growth inhibition", "setting": "[14]; [16]", "result": 1, "unit": "%"}, {"measurement": "growth inhibition", "setting": "[14]; [17]", "result": "98% (active)"}, {"measurement": "growth inhibition", "setting": "[14]; at 50.0 µM", "result": "96.5% (active)"}, {"measurement": "growth inhibition", "setting": "[15]; at 1.2 µM", "result": 1, "unit": "%"}, {"measurement": "growth inhibition", "setting": "[15]; at 3.7 µM", "result": 25, "unit": "%"}, {"measurement": "growth inhibition", "setting": "[15]; at 11.0 µM", "result": "80% (active)"}, {"measurement": "growth inhibition", "setting": "[15]; at 33.0 µM", "result": "95% (active)"}, {"measurement": "growth inhibition", "setting": "[15]; at 100.0 µM", "result": "88% (active)"}]}]}
